In the library only some 12% were active in any assay of this set; here they are far more common.
BAZ2B inh = blocks human BAZ2B | Potency, µM (highest dose often 114 µM), hits mostly inhibitors | Q9UIF8 | 360,000 compounds, 4.4% hits | AlphaScreen BAZ2B-H3K14Ac peptide displacement; further: nearly all actives have a fitted effect of over 60% in size
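Inhibition is scored as reduced AlphaScreen emission. The BAZ2B/b-H3(5-23)K14Ac complex (50 nM each) in PBS pH 7.4, 0.01% Tween-20 meets compound (up to 110 uM) for 30 min at RT before bead addition.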
G9a inh = G9a (human) methyltransferase inhibition. Q96KQ7. 350,000 compounds, 8.8% hits. G9a H3K9 monomethylation, AlphaScreen, 2 h. Potency, µM (highest dose often 102 µM), most hits filed as inhibitors; further: nearly all actives have a fitted effect of over 75% in size
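Enzyme 20 nM + cpd, 15 min RT; add b-H3K9 pep 500 nM / SAM 20 uM; 2 h RT; anti-H3K9me1 Ab 0.5 ug/mL + SA donor / anti-rabbit acceptor beads 20 ug/mL each, 10 min; AlphaScreen read.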
JMJD2A Tudor = blocks the human JMJD2A Tudor domain; AlphaScreen JMJD2A-Tudor / H3K4me3 peptide binding; Potency, µM (series often up to 114 µM), actives largely listed as inhibitors; AID 504339; O75164; 390,000 compounds, 4.4% hits; further: nearly all actives have a fitted effect of over 50% in size
Target sequence (O75164 whole entry, looked up, the tested form may be a part): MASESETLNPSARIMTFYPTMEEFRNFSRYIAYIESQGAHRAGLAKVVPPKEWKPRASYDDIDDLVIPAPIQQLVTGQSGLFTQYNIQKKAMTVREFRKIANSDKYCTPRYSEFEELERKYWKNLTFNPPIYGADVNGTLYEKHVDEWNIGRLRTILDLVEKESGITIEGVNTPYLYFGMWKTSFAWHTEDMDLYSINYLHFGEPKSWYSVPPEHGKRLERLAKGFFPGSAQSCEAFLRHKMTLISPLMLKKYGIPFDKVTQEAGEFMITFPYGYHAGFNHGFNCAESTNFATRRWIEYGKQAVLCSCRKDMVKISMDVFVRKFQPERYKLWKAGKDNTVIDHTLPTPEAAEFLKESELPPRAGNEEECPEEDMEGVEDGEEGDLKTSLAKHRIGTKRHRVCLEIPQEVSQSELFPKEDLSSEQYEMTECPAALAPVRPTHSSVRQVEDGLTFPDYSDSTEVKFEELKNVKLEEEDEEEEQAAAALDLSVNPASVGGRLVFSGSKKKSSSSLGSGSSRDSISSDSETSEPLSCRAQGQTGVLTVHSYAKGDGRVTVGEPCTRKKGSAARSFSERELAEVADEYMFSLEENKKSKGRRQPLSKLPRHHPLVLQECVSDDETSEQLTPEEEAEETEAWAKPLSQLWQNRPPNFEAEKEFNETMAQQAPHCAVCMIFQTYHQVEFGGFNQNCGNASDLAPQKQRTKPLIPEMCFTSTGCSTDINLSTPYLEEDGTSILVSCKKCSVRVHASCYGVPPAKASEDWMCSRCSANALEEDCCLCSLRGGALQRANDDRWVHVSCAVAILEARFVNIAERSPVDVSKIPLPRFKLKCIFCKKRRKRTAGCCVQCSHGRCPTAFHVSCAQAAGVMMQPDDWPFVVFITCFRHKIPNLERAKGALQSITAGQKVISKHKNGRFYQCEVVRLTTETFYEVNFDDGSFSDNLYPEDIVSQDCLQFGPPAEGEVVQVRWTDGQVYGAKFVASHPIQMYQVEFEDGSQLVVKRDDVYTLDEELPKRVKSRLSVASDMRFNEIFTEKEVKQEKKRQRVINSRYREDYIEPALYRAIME
Sfp inh = Sfp phosphopantetheinyl transferase inhibition. Biochemical Sfp PPTase activity, qHTS. Potency, µM, hits mostly inhibitors. 310,000 compounds, 3.5% hits. AID 1490;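 further: the enzyme is Sfp with the accession as filed and its product quenches rhodamine fluorescence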
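Compounds were incubated with enzyme (final 15 nM) for 15 min at room temperature before substrate addition started the reaction. Fluorescence at 525 nm excitation, 598 nm emission was recorded immediately and after 30 minutes.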
HP1b chromo inh = inhibitors of HP1-beta chromodomain binding to methylated histone tails. 390,000 compounds, 0.56% hits. P83916. AlphaScreen HP1-beta / biotin-H3K9me3 peptide binding. AID 540317. Potency, µM (highest dose often 114 µM), usual class: inhibitors; further: nearly all actives have a fitted effect of over 70% in size
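Compound inhibition of the preformed complex between 50 nM HP1-beta and 50 nM biotinylated H3K9me3 peptide was read by AlphaScreen. Buffer was PBS pH 7.4 with 0.01% Tween-20. Incubations ran 30 min at room temperature, with 10 ug/mL donor/acceptor beads.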
L3MBTL1 block = inhibitors of human L3MBTL1. Q9Y468. AlphaScreen L3MBTL1–H3K9me1 peptide binding. Potency, µM (titrated, usually from 57.1 µM), hits mostly inhibitors. 230,000 compounds, 0.66% hits. AID 485360; further: nearly all actives have a fitted effect of over 60% in size
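AlphaScreen assay: L3MBTL1 (50 nM final) was preincubated 30 min at room temperature with biotinylated H3(1-15)K9me1 peptide (75 nM final), then 30 min with library compounds; streptavidin donor and nickel chelate acceptor beads (10 ug/mL final) added, 30 min dark.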
Hits are given with their value; n = inactive; u = inconclusive; x = no result shown; ! = a repeat was not active; [ ] = dose if it differs, or a comment. The call rests on the fitted dose curve; in most records, active means well fitted curve in the direction sought with a large enough effect; inconclusive means small, poorly fitted or top-dose-only effect, or another doubt; inactive means no such curve, though single readings can be large; an effect the other way counts as inactive or inconclusive.

SMILES	BAZ2B inh	G9a inh	JMJD2A Tudor	Sfp inh	HP1b chromo inh	L3MBTL1 block
Cc1ccc(OCCSc2nc3ccccc3n2CC(=O)N2CCOCC2)cc1C	n	u	n	x	n	x
O=[N+]([O-])c1ccc(N2CCN(c3ccccc3Cl)CC2)cn1	n	n	n	n	n	x
Cc1ccc(/C(O)=C2/C(=O)C(=O)N(CCCn3ccnc3)C2c2cccnc2)cc1 (stereo unspecified)	x	x	n	x	n	x
COC(=O)C(C)Sc1nc2c([nH]c3ccccc32)c(=O)n1C (stereo unspecified)	n	u	n	50.1µM	n	x
CCOc1ccc(C(=O)Nc2ccc3nc(SCC(=O)N4CCOCC4)sc3c2)cc1	u	n	n	x	n	x
N#CC1=C2N=C(N)c3ccccc3N2C2=C(C(=O)CCC2)C1c1ccc(F)cc1 (stereo unspecified)	n	n	u	n	n	x
COc1ccc(C(=O)N(Cc2ccc(N(C)C)cc2)CC2CCCO2)cc1 (stereo unspecified)	u	11µM	u	x	n	x
CC1CCCCN1c1nnc(NC(=O)Nc2ccccc2F)s1 (stereo unspecified)	n	u	n	x	n	x
COc1ccc(OC)c(NC(=O)c2c(NCc3cccs3)sc3c2CCCC3)c1	35µM	u	40µM	x	n	x
CCOc1ccccc1Nc1sc(C(=O)c2ccccc2)c(N)c1C(=O)Nc1ccccc1	u	11µM	u	x	n	x
Cc1ccc(Cn2c(O)c(N=NC(=S)Nc3ccccc3F)c3ccccc32)cc1	40µM	11µM	u	n	n	x
CCOc1ccc(-n2nc3ccc(NC(=O)CC)cc3n2)cc1	n	35µM	u	n	n	n
Cc1ccc(S(=O)(=O)N2CCOCC2)cc1NC(=O)CNC(C)c1ccccc1 (stereo unspecified)	x	x	1.3µM	x	u	n
c1ccc(-c2cncnc2)nc1	n	n[0.501 µM]	n	x	n	n
CN1C(=O)S/C(=C/c2cccnc2)C1=O	n	n	n	n	n	n
NC(=O)c1c(NC(NC(=O)c2ccco2)(C(F)(F)F)C(F)(F)F)sc2c1CCCC2	u	u	n	22µM	n	x
Cc1ccc2c(=O)cc(C(=O)Nc3c(C(=O)c4ccc(F)cc4)oc4ccccc34)oc2c1C	n	n	n	x	n	x
CCOC(=O)c1cccc(NC(=O)C(C)n2nc(C)c3c(C)n(-c4ccccc4)nc3c2=O)c1 (stereo unspecified)	n	n	n	x	n	x
O=C(NCCCN1CCCCCC1)c1ccc2c(c1)sc1nc(-c3ccccc3)cn12	n	n	n	x	n	x
COc1cc(OC)c(OC)cc1/C=C1/Cc2ccccc2C1=O	n	n[2.33 µM]	n	n	n	x
COC(=O)CNC(=O)C(Cc1c[nH]c2ccccc12)NC(=O)Oc1ccccc1 (stereo unspecified)	0.708µM	x	n	n	n	x
CCC(=O)NC(=S)Nc1ccc(NC(=O)c2ccc(C)c([N+](=O)[O-])c2)cc1	n	7.94µM	n	n	n	n
COc1ccc(NC(=O)c2ccc3c(SCC(=O)O)c4c(nc3c2)CCCC4)c(OC)c1	u	50µM	u	u	n	x
Cc1ccn2c(Nc3ccc(F)cc3)c(-c3ccccn3)nc2c1	14.1µM	n	25.1µM	x	n	x
COc1ccc(NC(=O)C2CCCN2C(=O)NCc2ccccc2)cc1 (stereo unspecified)	n	n[12.7 µM]	14µM	n	n	n
SMILES	BAZ2B inh	G9a inh	JMJD2A Tudor	Sfp inh	HP1b chromo inh	L3MBTL1 block
CCCSc1nnc(CSc2nc3ccccc3s2)n1-c1ccccc1	n	n[0.501 µM]	n	n	n	n
COc1ccc(Br)cc1/C=N/N1C(=O)CSC1=S	u	79.4µM	u	n	u	x
CCN(CCCNC(=O)CCn1c(=O)[nH]c2ccccc2c1=O)c1cccc(C)c1	n	10µM	n	n	n	n
CCCOC(=O)c1c(NC(=O)C2CCCO2)sc(C(=O)OC)c1C (stereo unspecified)	n	3.5µM	u	6.3µM	u	n
CCc1c(C(C)S(=O)(=O)c2ccc(C)cc2)[nH]c(=O)n1-c1ccc(OC(F)(F)F)cc1 (stereo unspecified)	n	10µM	n	n	n	x
Cc1ccc(S(=O)(=O)CCc2nnc(NC(=O)c3cnccn3)s2)cc1	n	u	u	n	n	n
Cc1ccc2sc(N(CCCN(C)C)C(=O)c3ccc(S(=O)(=O)N(C)Cc4ccccc4)cc3)nc2c1C	n	10µM	u	x	u	n
CC1CCN(CCCCOc2ccccc2[N+](=O)[O-])CC1	u	u	4.5µM	n	u	n
N#C/C(=C\c1ccc(O)c(O)c1)C(=O)N1CCc2ccccc21	8.9µM	6.3µM	16µM	x	u	u
Cc1cccc(-n2c(Cc3ccccc3)n[nH]c2=S)c1	n	22µM	32µM	n	n	n
COc1cc(OC)cc(C(=O)N2CCN(C(=O)COc3ccccc3)CC2)c1	n	n	n	x	n	x
COc1cc(OC)c2c(c1C(CCN1CCN(c3ccccc3)CC1)c1ccc(N(C)C)cc1)OC(=O)CC2c1ccc(N(C)C)cc1 (stereo unspecified)	x	x	13µM	n	u	x
C=C(C(C)=O)C(O)/C=C/c1ccco1 (stereo unspecified)	x	x	x	n	x	x
C=CCn1c(Cc2nc3ccccc3[nH]2)n[nH]c1=S	u	2µM	8.9µM	n	n	n
CNc1cccc(S(=O)(=O)N2CCN(S(=O)(=O)c3ccc4c(c3)OCCO4)CC2)c1	x	x	n	x	x	x
O=C(COC(=O)Cn1cnc2ccccc21)Nc1ccc2c(c1)C(=O)c1ccccc1C2=O	n	u	n	n	n	n
Cc1nc(-c2cccnc2)sc1CCNS(=O)(=O)c1ccc(F)cc1	n	n	n	x	n	x
O=C1[C@@H]2[C@@H](CN3CN(c4ccccc4)N=C(c4ccccc4)[C@@]23c2ccccc2)C(=O)N1c1ccccc1	x	x	89.1µM	x	u	x
CC(=O)N=c1sccn1CC(O)c1ccccc1 (stereo unspecified)	n	n	n	n	n	x
COc1c(O)c(O)cc2c1oc1c3cc(C)ccc3oc(=O)c21	x	x	x	79.4µM	x	x
Cc1ccc(-c2nnn(CC(=O)N3CCCCC3)n2)o1	n	n	n	n	n	n
CCn1c(CSc2n[nH]c(N)n2)nc2cc(C(=O)O)ccc21	u	40µM	u	79µM	n	n
Oc1ccc(Br)cc1/C=N/n1c(-c2ccccc2)n[nH]c1=S	u	x	u	56µM	n	x
CCOc1ccccc1N(CC(=O)NCCSc1ccccc1)S(=O)(=O)c1ccccc1	n	n	n	x	n	x
CCN(CC)CCC(c1ccc2c(c1)OCO2)c1c(OC)cc(OC)c2c(C)cc(=O)oc12 (stereo unspecified)	x	x	n	u	n	x
SMILES	BAZ2B inh	G9a inh	JMJD2A Tudor	Sfp inh	HP1b chromo inh	L3MBTL1 block
COc1ccc(Cn2c(=O)c3oc4ccccc4c3n(CC(=O)Nc3c(C)cccc3C)c2=O)cc1	n	n	n	x	n	x
CCCn1c(=S)[nH]c2cc(C(=O)NCC3CCCO3)ccc2c1=O (stereo unspecified)	n	10µM	n	n	n	n
O=C(N/N=C/c1cccc2ccccc12)c1ccncc1	u	x	n	n	n	n
COc1ccc(/C=C2\COc3ccccc3C2=O)cc1OC	n	n	50.1µM	n	n	n
COc1ccccc1CNc1ccc(-c2nc(-c3cccnc3)no2)cc1[N+](=O)[O-]	n	n	n	x	n	x
O=C(Nc1ccc(N2CCOCC2)cc1Cl)C1CCN(C(=O)OCc2ccccc2)CC1	n	n	u	n	n	n
COc1cc(/C=N/NC(=O)c2ccc3ccccc3c2)ccc1Oc1ccc([N+](=O)[O-])cn1	n	1.78µM	25.1µM	n	n	n

High-throughput results: PubChem, National Center for Advancing Translational Sciences (NCATS)
